Assay outcomes deposited in PubChem BioAssay by several laboratories.
In the library only some 3.7% were active in any assay of this set; here they are far more common.
Kir21 inh = blocks the mouse Kir2.1 inward-rectifier potassium channel. B-score at 10 µM. hit rate 0.85% among 310,000. HEK293-Kir2.1, FluxOR thallium flux fluorescence; hits give low values. P35561. AID 1672;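 active = fluorescence ratio B-score at or below minus 3 SD of library scores, with starting-brightness B-score within 2 SD, cut at about -4.2 in these data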;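 also: channel flux triggered by added potassium and thallium sulfate stimulus; B-score of peak minus minimum fluorescence over baseline after thallium stimulus; more negative B-score means stronger Kir2.1 block with less thallium influx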
Target sequence (P35561 whole entry, looked up): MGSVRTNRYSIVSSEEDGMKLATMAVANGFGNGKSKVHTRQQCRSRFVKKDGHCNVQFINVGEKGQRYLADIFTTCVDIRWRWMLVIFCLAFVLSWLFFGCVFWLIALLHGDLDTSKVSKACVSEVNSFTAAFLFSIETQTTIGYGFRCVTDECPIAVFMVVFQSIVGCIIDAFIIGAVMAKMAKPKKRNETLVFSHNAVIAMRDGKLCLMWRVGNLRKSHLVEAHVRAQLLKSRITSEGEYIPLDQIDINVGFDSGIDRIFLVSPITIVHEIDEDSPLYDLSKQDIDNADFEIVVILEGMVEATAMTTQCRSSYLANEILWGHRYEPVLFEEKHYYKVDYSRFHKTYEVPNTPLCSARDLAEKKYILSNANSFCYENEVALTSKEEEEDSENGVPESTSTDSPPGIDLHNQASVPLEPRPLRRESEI
GPR7 antagonist = blocks human GPR7 receptor signaling | hit rate 1.1% among 290,000 | P48145 | inhibition, % at 4.4 µM | GPR7-expressing cells, fluorescence antagonist assay | AID 1861; in the data active = inhibition above about 16%, passing the limit was not always enough;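 also: cells stimulated with the agonist NPW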
Target sequence (P48145 whole entry, looked up): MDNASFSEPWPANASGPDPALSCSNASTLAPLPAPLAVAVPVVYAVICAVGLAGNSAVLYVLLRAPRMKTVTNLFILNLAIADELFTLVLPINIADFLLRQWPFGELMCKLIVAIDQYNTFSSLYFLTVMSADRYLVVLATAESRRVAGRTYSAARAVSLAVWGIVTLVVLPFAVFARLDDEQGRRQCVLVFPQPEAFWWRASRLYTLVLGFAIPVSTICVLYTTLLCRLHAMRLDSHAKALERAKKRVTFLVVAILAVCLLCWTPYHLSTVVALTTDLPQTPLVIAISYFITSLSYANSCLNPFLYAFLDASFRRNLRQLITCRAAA
TMEM16A act = mouse TMEM16A channel activation, primary screen. Q8BHY3. HEK293 TMEM16A/YFP-H148Q/I152L, iodide quench fluorescence; hits give low values. B-score at 10 µM. hit rate 0.3% among 340,000. AID 623877;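 active = fluorescence-ratio B-score plate-corrected deviation score at least 3 library SD below zero, with starting fluorescence score within 5 deviations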;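 also: channel opened by trigger with iodide after compound preincubation; score built on the fluorescence ratio of max minus min over baseline; more negative score means more quench and so TMEM16A activation or potentiation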
CHT block = inhibitors of human choline transporter CHT | Q9GZV3 | CHT-expressing cells, membrane potential dye, choline response; hits give low values | B-score at 10 µM | hit rate 0.86% among 310,000;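 active = B-score over 3 SD under the library average, and starting fluorescence ratio not unusually high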;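 also: choline stimulus applied at its EC90 after an EC20 pre-addition; B-score computed on integrated fluorescence ratio after choline addition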
TMEM16A inh = mouse TMEM16A channel inhibition, primary screen. hit rate 1.2% among 310,000. normalized B-score (activity score, 25-100; higher = stronger inhibition) at 10 µM. AID 588511. Q8BHY3. HEK293 TMEM16A/YFP iodide influx fluorescence, ionomycin;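 active = ratio plate-corrected score three or more library SD toward inhibition, starting fluorescence score within five deviations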;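 also: score derived from kinetic fluorescence span divided by baseline fluorescence per well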
CHT allo act = human CHT allosteric activation. hit rate 0.49% among 310,000. AID 488977. B-score at 10 µM. CHT-expressing cells, membrane potential dye, choline EC20; hits give high values; LV-AA mutant CHT in HEK293 cells. Q9GZV3;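 active = initial fluorescence not abnormally high and integrated response B-score, plate-corrected, over 3 SD above library mean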
TMEM16A reconf = TMEM16A (mouse) chloride channel inhibition, re-confirmation; hit rate 39% among 2,300; inhibition, % at 10 µM; HEK293 TMEM16A/YFP-H148Q, iodide quench fluorescence; ionomycin added to raise cell calcium; AID 652189; shares compounds with TMEM16A inh;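 active = mean duplicate percent inhibition, scaled so buffer wells are 0 and the reference blocker 100, over three buffer SD above buffer mean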
HEK293 Ca mobil = counter-screen for TMEM16A inhibitors: effect on calcium mobilization | shares compounds with TMEM16A inh | TMEM16A/YFP HEK293, Fluo4 calcium mobilization | calcium response (% of ionomycin), % at 10 µM | hit rate 2% among 2,300 | AID 652231;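 active = duplicate-averaged calcium signal over 20% of the ionomycin maximum, relative to buffer baseline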;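 also: each well's signal is peak minus trough fluorescence divided by its pre-addition baseline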
YFP-HEK293 quench = acts in parental YFP-HEK293 cells lacking TMEM16A, counter-screen. 2,300 tested, under 10 active. iodide YFP quench, ionomycin. YFP ratio F(max-min)/F0 at 10 µM. shares compounds with TMEM16A inh;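 active = yellow fluorescent protein signal ratio exceeding the buffer control mean by over 5 SD of those controls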;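 also: ratio is mean of duplicate wells from kinetic YFP trace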
ClC-1 inh = rat ClC-1 inhibition, TMEM16A specificity screen. CHO ClC-1-YFP, iodide influx fluorescence quench; iodide control reads 0, buffer control 100. 2,300 tested, under 10 active. shares compounds with TMEM16A inh. ratio percent, % at 10 µM. AID 652236;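 active = duplicate-mean ratio percent above the mean of iodide-only control wells, which defines zero, plus 5 of their SD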;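 also: higher percent means stronger block of ClC-1 iodide influx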
Of the large screens only hits and unclear results are named; the others gave an inactive call (follow-up assays come after a bar, where shown).

CCOC(=O)N1CCN(c2nc3ccccc3nc2C(C#N)S(=O)(=O)c2ccc(C)cc2)CC1 (stereo unspecified)	TMEM16A inh 100 | TMEM16A reconf 76.0% | HEK293 Ca mobil inactive | YFP-HEK293 quench inactive | ClC-1 inh inactive
Cc1cc(C)nc(NCC(O)CNc2ccccc2Cl)n1 (stereo unspecified)	TMEM16A inh 25 | TMEM16A reconf 35.5% | HEK293 Ca mobil inactive | YFP-HEK293 quench inactive | ClC-1 inh inactive
O=C(Nc1ccc(Cl)cc1-c1nc2ccccc2s1)c1ccco1	none | TMEM16A reconf inactive | HEK293 Ca mobil inactive | YFP-HEK293 quench inactive | ClC-1 inh inactive
O=C(Nc1ccccc1N1CCCCC1)c1ccccc1F	TMEM16A inh 25 | TMEM16A reconf inactive | HEK293 Ca mobil inactive | YFP-HEK293 quench inactive | ClC-1 inh inactive
CCCCCCNC(=O)CC(c1ccccc1)c1cc(Br)ccc1O (stereo unspecified)	TMEM16A inh 100 | TMEM16A reconf 47% | HEK293 Ca mobil inactive | YFP-HEK293 quench inactive | ClC-1 inh inactive
Cc1nc(N2CCN(S(=O)(=O)c3ccc(F)cc3)CC2)c2c(C)c(C)sc2n1	none (no result: GPR7 antagonist)
CC(C)NC(=O)CC(c1ccccc1)c1cc(Br)ccc1O (stereo unspecified)	none
CCCc1nc2c(sc3nc4c(cc32)COC(C)(C)C4)c(=O)n1Cc1ccco1	TMEM16A inh 25 | TMEM16A reconf 47.0% | HEK293 Ca mobil inactive | YFP-HEK293 quench inactive | ClC-1 inh inactive
CCOC(=O)c1c(-c2ccccc2Cl)csc1NC(=O)c1cc(S(=O)(=O)N2CCOCC2)ccc1C	none
O=C(c1ccncc1)c1ccc(N2CCN(C3CC(=O)N(Cc4ccccc4)C3=O)CC2)cc1 (stereo unspecified)	TMEM16A inh 100 | TMEM16A reconf 25.0% | HEK293 Ca mobil inactive | YFP-HEK293 quench inactive | ClC-1 inh inactive
O=C(CCSCCC(=O)NCc1ccco1)NCc1ccco1	none (no result: TMEM16A act) | TMEM16A reconf inactive | HEK293 Ca mobil inactive | YFP-HEK293 quench inactive | ClC-1 inh inactive
Cc1nc(OCc2ccccc2)c2ccccc2n1	TMEM16A inh 100 | TMEM16A reconf inactive | HEK293 Ca mobil inactive | YFP-HEK293 quench inactive | ClC-1 inh inactive
Cc1ccccc1OCC(=O)Nc1ccccc1N1CCCCC1	none
O=S(=O)(NCCSCc1c(Cl)cccc1Cl)c1ccc2c(c1)OCCO2	TMEM16A inh 25 | TMEM16A reconf inactive | HEK293 Ca mobil inactive | YFP-HEK293 quench inactive | ClC-1 inh inactive
COc1cc(CNS(=O)(=O)c2ccc3c(c2)CC(C)N3C(=O)C2CCC2)cc(OC)c1OC (stereo unspecified)	TMEM16A inh 25 | TMEM16A reconf inactive | HEK293 Ca mobil inactive | YFP-HEK293 quench inactive | ClC-1 inh inactive
O=C(NCc1ccc2c(c1)OCO2)c1ccc(CSCc2ccc(Cl)cc2)o1	none
Nn1c(-c2cccs2)nc2sc3c(c2c1=O)CCCC3	TMEM16A inh 25 | TMEM16A reconf 29.5% | HEK293 Ca mobil inactive | YFP-HEK293 quench inactive | ClC-1 inh inactive
Cc1cc(C)n(CCC(=O)N2CCc3ccccc32)n1	none
O=C(CSC1CC(=O)N(CC(c2ccccc2)c2ccccc2)C1=O)Nc1ccc(Cl)cc1 (stereo unspecified)	TMEM16A inh 25 | TMEM16A reconf inactive | HEK293 Ca mobil inactive | YFP-HEK293 quench inactive | ClC-1 inh inactive
N#Cc1nc(Cc2cccc3ccccc23)oc1N1CCC(C(N)=O)CC1	none
CCN(CC)S(=O)(=O)c1ccc(NC(=O)c2ccc(CN3CCOCC3)cc2)cc1	TMEM16A inh 100 | TMEM16A reconf 29.5% | HEK293 Ca mobil inactive | YFP-HEK293 quench inactive | ClC-1 inh inactive
Cc1ccc(-n2c(N)c(C(=O)Nc3ccccc3F)sc2=S)cc1C	none
O=C(Nc1nc(-c2ccccc2)cs1)c1ccc2c(=O)n3c(nc2c1)CCCCC3	TMEM16A inh 100 | TMEM16A reconf inactive | HEK293 Ca mobil inactive | YFP-HEK293 quench inactive | ClC-1 inh inactive
O=C(CN1CCN(C(=O)C2COc3ccccc3O2)CC1)Nc1ccccc1 (stereo unspecified)	none
O=[N+]([O-])c1ccc(NN=Cc2ccc(O)cc2O)nc1	none (no result: Kir21 inh, GPR7 antagonist, CHT block, TMEM16A inh, CHT allo act)
Cc1ccc(SCC(=O)Nc2nnc(C(C)(C)C)s2)cc1	none
CC(=O)c1ccc(NC(=O)c2ccc(CSc3ccccc3)o2)cc1	TMEM16A inh 100 | TMEM16A reconf 22.0% | HEK293 Ca mobil inactive | YFP-HEK293 quench inactive | ClC-1 inh inactive
Cc1ccc(S(=O)(=O)CCC(=O)Nc2sccc2C(N)=O)cc1	none (no result: Kir21 inh, GPR7 antagonist, CHT block, TMEM16A inh, CHT allo act)
C/C(=N\NC(=O)c1ccc(NS(=O)(=O)c2cccs2)cc1)c1ccc(O)cc1O	none
CCOC(=O)c1c(-c2cccs2)csc1NC(=O)C(C)(C)C	TMEM16A inh 25 | TMEM16A reconf 33.0% | HEK293 Ca mobil inactive | YFP-HEK293 quench inactive | ClC-1 inh inactive
O=C(Nc1ccc(S(=O)(=O)N2CCCC2)cc1)c1ccc(CN2CCOCC2)cc1	TMEM16A inh 100 | TMEM16A reconf 46.5% | HEK293 Ca mobil inactive | YFP-HEK293 quench inactive | ClC-1 inh inactive
COc1cc(NS(=O)(=O)c2ccc(Br)s2)cc(OC)c1	TMEM16A inh 25 | TMEM16A reconf 32% | HEK293 Ca mobil inactive | YFP-HEK293 quench inactive | ClC-1 inh inactive
CC1CCN(c2oc(Cc3cccc4ccccc34)nc2C#N)CC1	TMEM16A inh 25 | TMEM16A reconf inactive | HEK293 Ca mobil inactive | YFP-HEK293 quench inactive | ClC-1 inh inactive
CCOc1ccc(N(C)S(=O)(=O)c2ccc3[nH]cc(C(=O)NCC4CCCO4)c(=O)c3c2)cc1 (stereo unspecified)	none
Cc1cc(/C=N/n2cnnc2)c(C)n1-c1ccc(OCc2ccc(F)cc2)cc1	TMEM16A inh 100 | TMEM16A reconf inactive | HEK293 Ca mobil inactive | YFP-HEK293 quench inactive | ClC-1 inh inactive
O=C(CNC(=O)OCc1ccccc1)NCC(=O)Oc1ccc([N+](=O)[O-])cc1	none (no result: Kir21 inh, GPR7 antagonist, CHT block, TMEM16A inh, CHT allo act)
N#Cc1nc(COc2ccccc2F)oc1NCCCn1ccnc1	TMEM16A inh 100 (no result: TMEM16A act) | TMEM16A reconf inactive | HEK293 Ca mobil inactive | YFP-HEK293 quench inactive | ClC-1 inh inactive
O=C(CNC(=O)c1ccc(Cl)cc1Cl)Nc1ccc(F)cc1	none
Cc1ccsc1C=Nc1c(C)n(C)n(-c2ccccc2)c1=O	none
CC(c1nc2ccccc2n1Cc1ccccc1)N1CCCCC1 (stereo unspecified)	none (no result: TMEM16A act)
